# The source made the active and inactive calls. The rule behind the calls is not given here.
# Biological target: Pantothenate synthetase (Mycobacterium tuberculosis (strain ATCC 25618 / H37Rv)) (UniProt P9WIL5)
# Experiment: Recombinant Mtb pantothenate synthetase (PanC) inhibitors, coupled enzyme, confirmatory (AID 375);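 note: 0% = full reaction with vehicle and 100% = no enzyme background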
# Details: coupled enzyme assay; at 10 µM, active compounds read high
# Sequence of Pantothenate synthetase (Mycobacterium tuberculosis (strain ATCC 25618 / H37Rv)) (P9WIL5 whole entry, looked up): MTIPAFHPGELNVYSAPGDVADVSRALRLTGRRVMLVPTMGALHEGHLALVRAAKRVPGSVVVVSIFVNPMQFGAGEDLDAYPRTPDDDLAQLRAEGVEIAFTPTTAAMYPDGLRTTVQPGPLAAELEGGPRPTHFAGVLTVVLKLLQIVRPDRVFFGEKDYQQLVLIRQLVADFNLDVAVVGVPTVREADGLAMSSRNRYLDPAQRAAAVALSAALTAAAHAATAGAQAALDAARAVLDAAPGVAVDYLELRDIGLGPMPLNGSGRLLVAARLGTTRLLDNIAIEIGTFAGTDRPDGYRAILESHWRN
row,SMILES,inhibition
1,O=c1[nH]c2cc3c(cc2cc1C(c1nnnn1C1CCCCC1)N1CCSCC1)OCCO3 (configuration not stated),4% (inactive)
2,CCOC(=O)N1CCN(Cc2nc3c(c(=O)n(C)c(=O)n3C)n2Cc2ccccc2)CC1,0% (inactive)
3,COc1ccc(CCNC(=O)CSc2nncn2N)cc1OC,5% (inactive)
4,CCS(=O)(=O)CCn1c([N+](=O)[O-])cnc1C,7% (inactive)
5,CCC(=O)c1ccc(O)cc1,0% (inactive)
6,CCOc1ccc(-c2nc(C#N)c(N3CCCCCC3)o2)cc1,4% (inactive)
7,COc1cccc(OCc2nc3ccccc3[nH]2)c1,0% (inactive)
8,COc1cccc(-n2nc(C(=O)Nc3ccc4c(c3)OCO4)c3ccccc3c2=O)c1,0% (inactive)
9,CCOC(=O)C1CCN(C(=O)Nc2ccc(Cl)cc2Cl)CC1,0% (inactive)
10,C=CCn1c(Cc2cccs2)nnc1SCC(=O)Nc1ccc(OC)c(OC)c1,0% (inactive)
11,COC1=CC(=O)CC(C)C12Oc1c(Cl)c(OC)cc(OC)c1C2=O (configuration not stated),0% (inactive)
12,CCc1cc2c(=O)c(-c3nc4ccccc4[nH]3)coc2c(CN2CCC(C)CC2)c1O,4% (inactive)
13,Nc1c(S(=O)(=O)c2cccs2)c2nc3ccccc3nc2n1CC1CCCO1 (configuration not stated),0% (inactive)
14,O=C(CN1CCN(Cc2ccc(F)cc2Cl)C1=O)NCCCN1CCOCC1,0% (inactive)
15,NS(=O)(=O)c1cc2c(cc1Cl)NC(CSCc1ccccc1)=NS2(=O)=O,0% (inactive)
16,Cc1ccc(C(=O)CC2(O)C(=O)N(C)c3ccc(Br)cc32)c(C)c1 (configuration not stated),0% (inactive)
17,CCC(C)(C)NC(=O)C(OC(=O)c1ccco1)c1ccccc1OC (configuration not stated),0% (inactive)

# From PubChem BioAssay
